AC50 and outcome data for 7 compounds are collected here from PubChem BioAssay (EPA / NIEHS).

The source made the active and inactive calls. How the source made its calls: active means hit-call score of the fitted dose curve at least 0.9, where 1 is the maximum; inactive means score below 0.9.

Usually AC50 stands for the concentration at which the activity in the assay is half-maximal.

Read-out in assay [1]: Monocyte Chemoattractant Protein-1 (MCP1), CCL2 (gene 6347)
As to the kind of experiment: BSK_LPS_MCP1: BioMAP Diversity Plus: LPS Assay for Monocyte Chemoattractant Protein-1 (MCP1) Biomarker Activity (AID 2283081).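 On AC50: secreted MCP-1 protein quantified by ELISA in culture supernatant.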 The settings on record: primary human HUVEC with PBMC; actives raise or lower the signal. The method in brief:
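Human endothelial–PBMC co-cultures were dosed with chemical, then LPS-driven MCP-1 levels were quantified by ELISA at 24 h. Activity in either direction was fitted versus DMSO negative control.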

Assay [2] in a line: BSK_LPS_PGE2: BioMAP Diversity Plus: LPS Assay for Prostaglandin E2 (PGE2) Biomarker Activity (AID 2283082).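 On AC50: secreted prostaglandin E2 measured by ELISA in LPS-stimulated co-culture.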 The following applies: primary human HUVEC with PBMC; actives raise or lower the signal. Summed up:
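Primary human endothelial cells and blood mononuclear cells, co-cultured with LPS, receive test chemical; PGE2 ELISA follows at 24 h, with SRB-stained parallel cultures flagging cytotoxicity.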

Read-out in assay [3]: Macrophage colony-stimulating factor (MCSF), CSF1 (gene 1435)
Kind of assay: BSK_LPS_MCSF: BioMAP Diversity Plus: LPS Assay for Macrophage colony-stimulating factor (MCSF) Biomarker Activity (AID 2283083). The following applies: primary human HUVEC with PBMC; actives raise or lower the signal. The method in brief: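 ELISA readout of M-CSF after 24 h compound exposure in a human endothelial/PBMC co-culture. Activity, in either direction, is fitted relative to DMSO vehicle.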

Read-out in assay [4]: Tissue Factor, F3 (gene 2152)
As to the kind of experiment: BSK_LPS_TissueFactor: BioMAP Diversity Plus: LPS Assay for Tissue Factor Biomarker Activity (AID 2283084). The settings on record: primary human HUVEC with PBMC; actives raise or lower the signal. Summed up:
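ELISA signal for cell-surface Tissue Factor (CD142) was read 24 h after compound dosing of an LPS-stimulated human endothelial–PBMC primary co-culture. Gain or loss of signal was scored relative to DMSO.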

Read-out in assay [5]: Vascular cell adhesion molecule 1 (VCAM1), VCAM1 (gene 7412)
Kind of assay: BSK_LPS_VCAM1: BioMAP Diversity Plus: LPS Assay for Vascular cell adhesion molecule 1 (VCAM1) Biomarker Activity (AID 2283086). The following applies: primary human HUVEC with PBMC; actives raise or lower the signal. Summed up: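 Measured by ELISA: VCAM-1 in LPS-activated HUVEC/PBMC co-cultures 24 h after treatment. Values reflect bidirectional fitting with DMSO as baseline.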

Read-out in assay [6]: CD38, CD38 (gene 952)
As to the kind of experiment: BSK_SAg_CD38: BioMAP Diversity Plus: SAg Assay for CD38 Biomarker Activity (AID 2283087). The settings on record: primary human HUVEC with PBMC; actives raise or lower the signal. The method in brief:
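Measures CD38 on a human endothelial/PBMC co-culture driven by SEB and TSST-1, 24 h after compound exposure, using ELISA with fluorescence detection; DMSO defines baseline for bidirectional curve fitting.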

Read-out in assay [7]: CD40, CD40 (gene 958)
Kind of assay: BSK_SAg_CD40: BioMAP Diversity Plus: SAg Assay for CD40 Biomarker Activity (AID 2283088). The following applies: primary human HUVEC with PBMC; actives raise or lower the signal. The method in brief:
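Compounds were dosed onto a human primary endothelial–PBMC co-culture, and after 24 h CD40 was quantified by ELISA using a fluorescence signal. Activity in either direction was fitted relative to DMSO.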

Read-out in assay [8]: CD69, CD69 (gene 969)
Kind of assay: BSK_SAg_CD69: BioMAP Diversity Plus: SAg Assay for CD69 Biomarker Activity (AID 2283089).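 On AC50: cell surface CD69 protein quantified by ELISA with fluorescence detection.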 The settings on record: primary human HUVEC with PBMC; actives raise or lower the signal. The method in brief: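 Endothelial/PBMC co-culture; chemical added; 24 h incubation; CD69 ELISA with fluorescence detection; bidirectional fit vs DMSO.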

Read-out in assay [9]: E-selectin (Homo sapiens) (UniProt P16581)
Kind of assay: BSK_SAg_Eselectin: BioMAP Diversity Plus: SAg Assay for Eselectin Biomarker Activity (AID 2283091). The following applies: primary human HUVEC with PBMC; actives raise or lower the signal. The method in brief: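 Co-culture: HUVEC + PBMC. Dose compound; 24 h. ELISA for E-selectin. Bidirectional fit vs DMSO.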

Read-out in assay [10]: Monokine induced gamma interferon (MIG), CXCL9 (gene 4283)
As to the kind of experiment: BSK_SAg_MIG: BioMAP Diversity Plus: SAg Assay for Monokine induced gamma interferon (MIG) Biomarker Activity (AID 2283092). The settings on record: primary human HUVEC with PBMC; actives raise or lower the signal. The method in brief: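 Measures CXCL9 protein by ELISA in a human vascular primary-cell co-culture (umbilical vein endothelium with PBMC) 24 h after chemical addition. Activity is scored up or down from the DMSO control.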

Assay [11] is described as follows: BSK_SAg_PBMCCytotoxicity: PBMC Cytotoxicity Assessment in the BioMAP Diversity Plus: SAg Assay (AID 2283093).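 Further: PBMC viability measured as Alamar Blue reduction fluorescence at 546/580 nm; fitted both ways against DMSO so a hit may be loss or gain of signal.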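 On AC50: PBMC superantigen activated with SEB plus TSST-1 one hour after compound addition.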 The settings on record: primary human HUVEC with PBMC. The method in brief:
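Alamar Blue reduction (6 h, 546/580 nm) reports PBMC cytotoxicity after 90 h superantigen activation (SEB, TSST-1; 20 ng/mL final each) with 1 h compound pre-treatment. Gain or loss of signal fitted versus DMSO.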

Read-out in assay [12]: Interleukin-8 (IL8), CXCL8 (gene 3576)
Kind of assay: BSK_SAg_IL8: BioMAP Diversity Plus: SAg Assay for Interleukin-8 (IL8) Biomarker Activity (AID 2283094). The settings on record: primary human HUVEC with PBMC; actives raise or lower the signal. The method in brief: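 Primary human endothelial cells with PBMC, exposed 24 h; IL-8 determined by ELISA, analysed bidirectionally relative to DMSO.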

A short description of assay [13]: BSK_SAg_Proliferation: Cell Proliferation Assessment in the BioMAP Diversity Plus: SAg Assay (AID 2283095).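 Further: relative cell number as total protein by SRB absorbance in sub-confluent culture.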 The settings on record: primary human HUVEC with PBMC. The method in brief: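 A human primary co-culture of umbilical vein endothelium and blood mononuclear cells receives compound; relative cell number is quantified at 96 h by SRB staining and 560 nm absorbance, with DMSO-referenced bidirectional curve fitting.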

Assay [14] is described as follows: BSK_SAg_SRB: Viability Assessment in the BioMAP Diversity Plus: SAg Assay (AID 2283096).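 Further: cells read one day after compound addition; hits may be either gain or loss of signal compared with DMSO.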 The following applies: primary human HUVEC with PBMC. Summed up:
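This overt-cytotoxicity endpoint quantifies protein in human endothelial/PBMC co-cultures at 24 h using SRB absorbance (560 nm) after trichloroacetic acid fixation. Values reflect signal change from the DMSO negative control, fitted bidirectionally.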

Read-out in assay [15]: Monocyte Chemoattractant Protein-1 (MCP1), CCL2 (gene 6347)
As to the kind of experiment: BSK_SAg_MCP1: BioMAP Diversity Plus: SAg Assay for Monocyte Chemoattractant Protein-1 (MCP1) Biomarker Activity (AID 2283090). The following applies: primary human HUVEC with PBMC; actives raise or lower the signal. The method in brief: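 Values derive from bidirectional fitting of ELISA-measured MCP1 against DMSO controls. Readings were taken 24 h after dosing human vascular endothelial cells co-cultured with peripheral blood mononuclear cells under superantigen stimulation.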

Read-out in assay [16]: Tumor necrosis factor (Homo sapiens) (UniProt P01375)
Kind of assay: BSK_LPS_TNFa: BioMAP Diversity Plus: LPS Assay for Tumour Necrosis Factor alpha (TNFa) Biomarker Activity (AID 2283085). The following applies: primary human HUVEC with PBMC; actives raise or lower the signal. The method in brief:
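ELISA-based TNFa endpoint in a human endothelial–PBMC co-culture sampled 24 h post-exposure. Curves were fitted in both directions using DMSO as baseline of activity.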

Sequence of E-selectin (Homo sapiens) (P16581 whole entry, looked up): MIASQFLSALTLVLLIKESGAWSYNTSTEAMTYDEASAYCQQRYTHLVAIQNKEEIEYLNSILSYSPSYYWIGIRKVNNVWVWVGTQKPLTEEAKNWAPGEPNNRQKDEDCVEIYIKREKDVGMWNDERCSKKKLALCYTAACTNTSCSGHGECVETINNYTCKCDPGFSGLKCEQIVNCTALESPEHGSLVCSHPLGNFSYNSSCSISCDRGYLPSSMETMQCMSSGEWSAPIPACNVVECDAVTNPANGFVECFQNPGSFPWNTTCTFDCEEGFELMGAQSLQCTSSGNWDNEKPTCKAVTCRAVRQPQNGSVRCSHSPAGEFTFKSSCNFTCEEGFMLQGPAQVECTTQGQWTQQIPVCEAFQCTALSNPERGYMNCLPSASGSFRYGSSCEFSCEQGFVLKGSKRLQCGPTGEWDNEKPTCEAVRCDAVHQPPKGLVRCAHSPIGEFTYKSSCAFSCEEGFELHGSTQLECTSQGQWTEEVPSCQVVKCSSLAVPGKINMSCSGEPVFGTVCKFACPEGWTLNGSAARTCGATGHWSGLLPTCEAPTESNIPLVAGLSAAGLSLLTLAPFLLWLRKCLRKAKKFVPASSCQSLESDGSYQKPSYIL
Sequence of Tumor necrosis factor (Homo sapiens) (P01375 whole entry, looked up): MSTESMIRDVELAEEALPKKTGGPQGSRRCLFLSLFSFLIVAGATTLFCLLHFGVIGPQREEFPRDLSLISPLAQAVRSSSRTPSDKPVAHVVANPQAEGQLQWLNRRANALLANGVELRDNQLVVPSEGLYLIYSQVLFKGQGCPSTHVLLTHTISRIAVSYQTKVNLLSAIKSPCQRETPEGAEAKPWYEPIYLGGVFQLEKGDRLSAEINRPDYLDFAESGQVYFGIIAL

As to `NC(=NCCCCCCN=C(N)/N=C(\N)Nc1ccc(Cl)cc1)/N=C(\N)Nc1ccc(Cl)cc1`, the AC50 was 4.95 µM (active) in [1]; 4.92 µM (active) in [3]; 4.98 µM (active) in assay [4]; 6.08 µM (active) in assay [5]; 8.71 µM (active) in [6]; 5.1 µM (active) in assay [7]. The AC50 in assay [8] was 7.57 µM (active); in assay [9] it was 5.02 µM (active); in [10] it was 7.58 µM (active); in assay [11] it was 7.06 µM (active); in [12], 0.896 µM (active); in assay [13] it was 2.72 µM (active). The half-maximal activity concentration (AC50) in assay [14] was 4.89 µM (active). For the same compound, the result in [2] was inactive.
With `C=CC(=C)CC/C=C(\C)CCC=C(C)C`, the outcome in assay [1], in [2], in assay [3], in assay [4], in assay [6] and in assay [7] was inactive. Also, the outcome in [8], in [9], in assay [10], in [11], in assay [12] and in assay [13] was inactive. For the same compound, the result in assay [14] was inactive. In addition, the AC50 in [15] was 0.042 µM (active).
Take `CN(C)CCOC(c1ccccc1)c1ccccc1`: the result in assay [1], in assay [2], in [4], in [6], in [7] and in assay [8] was inactive. For the same compound, the result in assay [15], in assay [9], in assay [10], in assay [11], in assay [12] and in [13] was inactive. The result in assay [14] was inactive.
As to `O=C1OC2(c3ccccc31)c1cc(I)c(O)c(I)c1Oc1c2cc(I)c(O)c1I`, the AC50 in assay [1] is 6.33 µM (active); in assay [2] it was 3.14 µM (active); in [3] it was 6.69 µM (active); in [4], 19.8 µM (active); in [6], 7.06 µM (active); in [7], 12 µM (active). Besides, the AC50 in assay [8] is 10.5 µM (active); in assay [15], 10.2 µM (active). The outcome in assay [16], in assay [10], in [11], in assay [12], in assay [13] and in assay [14] was inactive.
`O=C(O)CCC(F)(F)C(F)(F)C(F)(F)C(F)(F)C(F)(F)C(F)(F)F`: the outcome in assay [1], in assay [2], in assay [3], in assay [4], in assay [5] and in assay [6] was inactive. In addition, the outcome in assay [7], in [8], in assay [15], in [9], in assay [10] and in assay [11] was inactive. Further, the result in assay [12], in [13] and in [14] was inactive.
In the case of `O=C(CCCN1CCC(O)(c2ccc(Cl)cc2)CC1)c1ccc(F)cc1`, the concentration at half-maximal activity (AC50) in assay [1] is 29 µM (active); in assay [4], 20 µM (active); in assay [13], 27 µM (active); in assay [14], 19 µM (active). For the same compound, the result in [2], in assay [3], in assay [6], in assay [7], in [8] and in [15] was inactive. Moreover, the outcome in assay [9], in [10], in assay [11] and in assay [12] was inactive.
Regarding `CCCCC=O`, the result in [1], in [2], in assay [3], in assay [4], in assay [5] and in assay [6] was inactive. The outcome in assay [7], in assay [8], in assay [15], in assay [9], in [10] and in [11] was inactive. The result in assay [12], in [13] and in [14] was inactive.
